According to PubChem BioAssay AID1159580 (chemical genetic matrix, 2015):
In all, about 5,500 compounds went through this assay and about 2,000 (36%) were called active. Another 18% or so got no clear call; they are omitted. Cut-off read from the data, not from the text of the source: active = normalized growth mostly below about 0.91 (no sharp cut-off); inconclusive = no clear call, values can overlap the other calls; inactive = mostly above about 0.92. This is one part of the list.

Assay: chemical genetic growth profiling, strain panel (AID 1159580);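 note: tested at 20 µM; growth read once vehicle control cultures reached saturation at 30 °C; 1 = growth at the plate median or of vehicle wells; lower values mean less growth of the strain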
Details: growth OD

Measured: normalized growth

CN[C@@H]1C(OC2[C@H](O[C@H]3[C@H](O)[C@@H](O)[C@H](N=C(N)N)[C@@H](O)[C@@H]3N=C(N)N)OC(C)[C@]2(O)CO)OC(CO)C(O)C1O (stereo partly drawn)
inactive: S. cerevisiae deletion strains, locus YKL009W, strain mrt4, active compounds read low 0.975 | S. cerevisiae deletion strains, locus YKL068W, active compounds read low 0.991 | S. cerevisiae deletion strains, locus YKL085W, strain MDH1 (second series), active compounds read low 1.01 | S. cerevisiae deletion strains, locus YKL085W, strain MDH1, active compounds read low 1.01 | S. cerevisiae deletion strains, locus YKL160W, strain elf1, active compounds read low 1 | S. cerevisiae deletion strains, locus YKL190W, strain CNB1, active compounds read low 0.998 | S. cerevisiae deletion strains, locus YKR001C, strain vps1, active compounds read low 0.981 | S. cerevisiae deletion strains, locus YKR026C, strain gcn3, active compounds read low 0.992 | S. cerevisiae deletion strains, locus YKR091W, strain srl3, active compounds read low 0.998 | S. cerevisiae deletion strains, locus YLL001W, strain dnm1, active compounds read low 0.995 | S. cerevisiae deletion strains, locus YLL026W, active compounds read low 0.998 | S. cerevisiae deletion strains, locus YLL041C, strain sdh2, active compounds read low 1.01 | S. cerevisiae deletion strains, locus YLR027C, strain aat2, active compounds read low 1 | S. cerevisiae deletion strains, locus YLR039C, strain RIC1, active compounds read low 1.01 | S. cerevisiae deletion strains, locus YLR058C, strain SHM2, active compounds read low 0.985 | S. cerevisiae deletion strains, locus YLR102C, strain apc9, active compounds read low 0.976 | S. cerevisiae deletion strains, locus YLR113W, strain HOG1, active compounds read low 1.06 | S. cerevisiae deletion strains, locus YLR221C, strain rsa3, active compounds read low 1.02 | S. cerevisiae deletion strains, locus YLR258W, strain gsy2, active compounds read low 1.01 | S. cerevisiae deletion strains, locus YLR262C, strain YPT6 (second series), active compounds read low 1 | S. cerevisiae deletion strains, locus YLR262C, strain YPT6, active compounds read low 1.01 | S. cerevisiae deletion strains, locus YLR268W, strain sec22, active compounds read low 0.985 | S. cerevisiae deletion strains, locus YLR320W, strain mms22, active compounds read low 1.03 | S. cerevisiae deletion strains, locus YLR330W, strain CHS5, active compounds read low 0.991 | S. cerevisiae deletion strains, locus YLR342W, strain FKS1 (second series), active compounds read low 1.04 | S. cerevisiae deletion strains, locus YLR342W, strain FKS1, active compounds read low 1 | S. cerevisiae deletion strains, locus YLR357W, strain rsc2, active compounds read low 0.962 | S. cerevisiae deletion strains, locus YLR370C, strain arc18, active compounds read low 1.01 | S. cerevisiae deletion strains, locus YLR371W, strain rom2, active compounds read low 0.973 | S. cerevisiae deletion strains, locus YLR384C, strain iki3, active compounds read low 0.997 | S. cerevisiae deletion strains, locus YLR418C, strain cdc73, active compounds read low 0.954 | S. cerevisiae deletion strains, locus YML016C, strain PPZ1, active compounds read low 0.993 | S. cerevisiae deletion strains, locus YML032C, strain rad52, active compounds read low 0.988 | S. cerevisiae deletion strains, locus YML120C, strain ndi1, active compounds read low 0.99 | S. cerevisiae deletion strains, locus YML124C, strain tub3, active compounds read low 0.972 | S. cerevisiae deletion strains, locus YMR058W, strain fet3, active compounds read low 1.01 | S. cerevisiae deletion strains, locus YMR078C, strain ctf18, active compounds read low 0.959 | S. cerevisiae deletion strains, locus YMR125W, strain sto1, active compounds read low 0.997 | S. cerevisiae deletion strains, locus YMR129W, active compounds read low 1 | S. cerevisiae deletion strains, locus YMR205C, strain PFK2, active compounds read low 0.995 | S. cerevisiae deletion strains, locus YMR223W, strain ubp8, active compounds read low 0.961 | S. cerevisiae deletion strains, locus YMR231W, strain pep5, active compounds read low 1.01 | S. cerevisiae deletion strains, locus YMR263W, strain SAP30, active compounds read low 0.979 | S. cerevisiae deletion strains, locus YMR307W, strain GAS1, active compounds read low 1.1 | S. cerevisiae deletion strains, locus YNL067W, strain RPL9B, active compounds read low 0.976 | S. cerevisiae deletion strains, locus YNL071W, strain lat1, active compounds read low 1.01 | S. cerevisiae deletion strains, locus YNL183C, strain NPR1, active compounds read low 0.99 | S. cerevisiae deletion strains, locus YNL209W, strain ssb2, active compounds read low 0.996 | S. cerevisiae deletion strains, locus YNL233W, strain BNI4, active compounds read low 0.976 | S. cerevisiae deletion strains, locus YNL248C, strain rpa49, active compounds read low 1.02 | S. cerevisiae deletion strains, locus YNL250W, strain rad50, active compounds read low 0.975 | S. cerevisiae deletion strains, locus YNL271C, strain bni1, active compounds read low 0.975 | S. cerevisiae deletion strains, locus YNL298W, strain CLA4, active compounds read low 0.977 | S. cerevisiae deletion strains, locus YNL307C, strain MCK1, active compounds read low 0.976 | S. cerevisiae deletion strains, locus YNL322C, strain KRE1 (second series), active compounds read low 0.993 | S. cerevisiae deletion strains, locus YNL322C, strain KRE1, active compounds read low 0.998 | S. cerevisiae deletion strains, locus YNR049C, strain mso1, active compounds read low 1 | S. cerevisiae deletion strains, locus YNR052C, strain pop2, active compounds read low 0.972 | S. cerevisiae deletion strains, locus YOL012C, strain htz1 1 | S. cerevisiae deletion strains, locus YOL147C, strain pex11, active compounds read low 0.982 | S. cerevisiae deletion strains, locus YOR001W, strain rrp6, active compounds read low 1 | S. cerevisiae deletion strains, locus YOR061W, strain CKA2, active compounds read low 0.991 | S. cerevisiae deletion strains, locus YOR069W, strain VPS5, active compounds read low 0.993 | S. cerevisiae deletion strains, locus YOR070C, strain gyp1, active compounds read low 1.01 | S. cerevisiae deletion strains, locus YOR080W, strain dia2, active compounds read low 0.996 | S. cerevisiae deletion strains, locus YOR083W, strain WHI5, active compounds read low 0.998 | S. cerevisiae deletion strains, locus YOR106W, strain vam3, active compounds read low 1.05 | S. cerevisiae deletion strains, locus YOR136W, strain idh2, active compounds read low 0.976 | S. cerevisiae deletion strains, locus YOR144C, strain elg1, active compounds read low 0.984 | S. cerevisiae deletion strains, locus YOR184W, strain ser1, active compounds read low 0.978 | S. cerevisiae deletion strains, locus YOR231W, strain MKK1, active compounds read low 1.04 | S. cerevisiae deletion strains, locus YOR265W, strain rbl2, active compounds read low 0.998 | S. cerevisiae deletion strains, locus YOR270C, strain vph1, active compounds read low 1.07 | S. cerevisiae deletion strains, locus YOR290C, strain snf2, active compounds read low 1.02 | S. cerevisiae deletion strains, locus YOR316C, strain cot1, active compounds read low 0.976 | S. cerevisiae deletion strains, locus YPL051W, strain arl3, active compounds read low 1.01 | S. cerevisiae deletion strains, locus YPL055C, strain LGE1, active compounds read low 1.01 | S. cerevisiae deletion strains, locus YPL078C, strain atp4, active compounds read low 1 | S. cerevisiae deletion strains, locus YPL106C, strain sse1, active compounds read low 1.02 | S. cerevisiae deletion strains, locus YPL240C, strain hsp82, active compounds read low 0.993 | S. cerevisiae deletion strains, locus YPL241C, strain CIN2, active compounds read low 0.998 | S. cerevisiae deletion strains, locus YPL256C, strain CLN2, active compounds read low 1.06 | S. cerevisiae deletion strains, locus YPR119W, strain clb2, active compounds read low 0.971 | S. cerevisiae deletion strains, locus YPR141C, strain kar3, active compounds read low 0.972 | S. cerevisiae deletion strains, locus YPR163C, strain tif3, active compounds read low 0.971 | S. cerevisiae deletion strains, locus YPR167C, strain met16, active compounds read low 0.97 | S. cerevisiae deletion strains, strain wtn01, active compounds read low 0.975 | S. cerevisiae strains, strain wild type, active compounds read low 0.999
